Test results taken from the supplement of paper PMC7411054.
Where a name gives a salt, the structure may show the parent alone.

System: A549-GM130-SQSTM1
Assay: lowest phenotypically active concentration; higher = less potent
Details: treatment time: 24 h
Method in brief: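 Four wells per concentration (0.3, 1, 3 or 9 µM) were treated for 24 h in each of fifteen gene-edited reporter lines from A549, HepG2 and WPMY1 cells, then imaged live. After normalising live-cell features to solvent control wells, deviation was defined as ≥3 of 4 wells lying past the 95th percentile of control Euclidean distances. Reproducibility was defined as a median replicate Pearson correlation above the 95th percentile of non-replicates. Both had to hold for phenotypic activity.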

Point of comparison: `COc1ccc(CNC(=O)Nc2ncc([N+](=O)[O-])s2)cc1`, “lowest phenotypically active concentration” value 9 µM. Against it:
- CC/C(=C(\CC)c1ccc(O)c(CN(CC)CC)c1)c1ccc(O)c(CN(CC)CC)c1 — lower, ≤ 0.3 µM
- CNCCC(Oc1ccc(C(F)(F)F)cc1)c1ccccc1 (stereo not given) [fluoxetine] — the same, 9 µM
- Cn1cc(C2=C(c3ccc(Cl)cc3Cl)C(=O)NC2=O)c2ccccc21 — lower, ≤ 0.3 µM
- CC(C)COCC(CN(Cc1ccccc1)c1ccccc1)N1CCCC1 (stereo not given) [bepridil] — the same, 9 µM
- COc1cc(OC)c2cc(-c3ccncc3)cnc2c1 [DMPQ dihydrochloride] — the same, 9 µM
- O=C(NOCC1CC1)c1ccc(F)c(F)c1Nc1ccc(I)cc1Cl — 9-fold lower, 1 µM
- Cn1cc(CCn2cnc(-c3cnn(C)c3)c2-c2ccc(C#N)cc2)cn1 — the same, 9 µM
- COc1ccc(CCNCc2ccc(OCc3ccc(Cl)nc3)c(OC)c2)cc1OC [SBE 13 hydrochloride] — the same, 9 µM
- N#C/C(=C(/N)Sc1ccc(N)cc1)c1ccccc1C(F)(F)F — 3-fold lower, 3 µM
- CCOP(=O)(OCC)C(=Cc1cc(C(C)(C)C)c(O)c(C(C)(C)C)c1)P(=O)(OCC)OCC — the same, 9 µM
- O=C([C@H](Cc1cccc(C(F)(F)F)c1)NS(=O)(=O)c1cc(F)c2c(c1)CCNC2)N1CCCC1 [(S)-PFI 2 hydrochloride] — the same, 9 µM
- Cc1noc(C)c1Cn1cc(C#N)c2cc(Oc3ccc(NC(=O)[C@@H]4CCCN4)cc3)ccc21 — the same, 9 µM
- CCCS(=O)(=O)Nc1ccc(F)c(C(=O)c2c[nH]c3ncc(Cl)cc23)c1F — the same, 9 µM
- COc1c(C=O)c(O)cc2c1C(=O)c1ccccc1C2=O [Damnacanthal] — 3-fold lower, 3 µM
